Measurements: PubChem BioAssay (NCATS)
Results filed as inconclusive are left out. Unmarked numbers belong to inactive results. Calls follow the shape of the dose curve; as a rule, active = well fitted inhibition curve with a large enough effect; inconclusive = small, poorly fitted or top-dose-only effect; inactive = flat fitted curve, though single readings scatter.

biological target: Calcium and integrin-binding protein 1 (Homo sapiens) (UniProt Q99828); experiment: Primary qHTS for Identification of Calcium Integrin Binding Protein 1 (CIB1) Competitor (AID 1508620); details: CIB1-GST / FITC-alphaIIb peptide fluorescence polarization; series mostly up to 114 µM; activity change, negative = inhibition: at the top concentration;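 also: GST tagged CIB1 binding a fluorescein labelled alphaIIb integrin peptide tracer; top concentration of the series differs between compounds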
Method in brief: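 Fluorescence polarization competition: CIB1-GST (1 uM final) preincubated with compound 15 min at room temperature, then FITC-labeled alphaIIb peptide (100 nM final) added for another 15 min. Polarization read at Ex 480/Em 540.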
% is scaled to controls: 0 for no effect and ±100 for the full control effect.

Chain of Calcium and integrin-binding protein 1 (Homo sapiens) (Q99828 whole entry, looked up): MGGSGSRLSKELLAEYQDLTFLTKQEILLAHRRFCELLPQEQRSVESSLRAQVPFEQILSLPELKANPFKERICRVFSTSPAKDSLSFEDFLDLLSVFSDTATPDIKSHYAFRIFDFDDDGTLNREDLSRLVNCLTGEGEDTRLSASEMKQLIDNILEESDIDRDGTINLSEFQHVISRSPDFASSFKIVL

SMILES	activity change, negative = inhibition
C=C(C)C(=O)O[C@H]1[C@H]2C(=C)C(=O)O[C@@H]2C[C@@H](C)[C@@H]2O[C@@H]2C(=O)[C@](C)(O)[C@@H]1OC(=O)C(=C)C	-4.45% [at 57.7 µM]
COc1cc(N2CCC(N3CCN(C)CC3)CC2)ccc1Nc1ncc(Cl)c(Nc2ccccc2P(C)(C)=O)n1	2.61%
CN1CCN(c2ccc(Nc3cc(-c4cccc(-n5ccc6cc(C7CC7)cc(F)c6c5=O)c4CO)cn(C)c3=O)nc2)CC1	-8.37%
O=C(Cc1c(F)cccc1F)Nc1cc(OCc2ccc(Cl)cc2)ccn1	0.41%
